Source: PubChem
DT40 TDP1 CPT = qHTS for Inhibitors of human tyrosyl-DNA phosphodiesterase 1 (TDP1): qHTS in cells in presence of CPT. chicken DT40 Tdp1-/-;hTDP1 cells + 20 nM CPT, ATP luminescence, 48 h. Potency, µM (top dose mostly 46.2 µM), most hits filed as inhibitors. 420,000 compounds, 12% hits. AID 686979, 2013; also: nearly all actives have a fitted effect of over 55% in size
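Chicken DT40 Tdp1-/- cells complemented with human TDP1, 400 cells/well, exposed to compounds plus 20 nM camptothecin for at least 48 h at 37 C; viability read as ATP content by CellTiter-Glo luminescence.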
ALOX12 inh = Primary qHTS assay for inhibitors of human arachidonate 12S-lipoxygenase (ALOX12): Round 2 | Potency, µM (doses to about 108 µM), actives largely listed as inhibitors | Polyunsaturated fatty acid lipoxygenase ALOX12 (Homo sapiens), P18054 | purified 12hLO, xylenol orange hydroperoxide absorbance | AID 1671190, 2021 | 580,000 compounds, 1.1% hits
Target sequence (P18054 whole entry, looked up): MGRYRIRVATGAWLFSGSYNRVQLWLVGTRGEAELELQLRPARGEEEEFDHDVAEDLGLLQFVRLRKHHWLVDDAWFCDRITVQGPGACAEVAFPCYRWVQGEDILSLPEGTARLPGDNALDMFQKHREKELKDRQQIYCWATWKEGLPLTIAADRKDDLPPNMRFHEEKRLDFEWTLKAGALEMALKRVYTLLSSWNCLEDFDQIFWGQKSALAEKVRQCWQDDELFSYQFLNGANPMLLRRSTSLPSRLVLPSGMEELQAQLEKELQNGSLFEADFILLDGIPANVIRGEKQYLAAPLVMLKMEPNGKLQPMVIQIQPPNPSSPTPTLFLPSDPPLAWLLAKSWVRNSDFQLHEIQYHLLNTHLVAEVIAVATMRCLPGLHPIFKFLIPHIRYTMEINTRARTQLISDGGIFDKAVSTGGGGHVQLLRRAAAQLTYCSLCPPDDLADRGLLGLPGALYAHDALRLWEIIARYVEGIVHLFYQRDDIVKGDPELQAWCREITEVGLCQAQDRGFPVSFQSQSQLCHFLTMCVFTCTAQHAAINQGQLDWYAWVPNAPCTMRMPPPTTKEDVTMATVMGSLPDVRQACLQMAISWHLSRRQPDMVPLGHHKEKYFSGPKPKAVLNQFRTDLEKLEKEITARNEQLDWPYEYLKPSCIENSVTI
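Hydroperoxide product was detected by ferrous iron/xylenol orange as the 573 to 405 nm absorbance ratio. Arachidonic acid at 40 uM (final) was turned over for 30 min at room temperature by 150 nM human 12hLO, pH 7.0 Hepes buffer, after 15 min compound preincubation.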
HT1080 IDH1KD tx = qHTS for induction of synthetic lethality in tumor cells producing 2HG: qHTS for the HT-1080-IDH1KD cell line; Potency, µM (doses to about 46.1 µM), usual class: cytotoxic; HT-1080 IDH1 knockdown viability, ATP luminescence, 48 h; 360,000 compounds, 2% hits; AID 686971, 2013
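Knockdown cells (IDH1KD HT-1080) received compounds 2 h after plating at 750 cells/well and were kept 48 h at 37 °C in 5% FBS RPMI. A CellTiter-Glo luminescence read gave % activity for curve fitting.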
HT1080-NT tox = qHTS for induction of synthetic lethality in tumor cells producing 2HG: qHTS for the HT-1080-NT fibrosarcoma cell line. HT-1080-NT fibrosarcoma viability, CellTiter-Glo ATP luminescence, 48 h. Potency, µM (highest dose often 46.1 µM), hits mostly cytotoxic. AID 686970, 2013. 360,000 compounds, 1.6% hits;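 also: NT is the 2HG producing partner of a matched IDH1 knockdown line; nearly all actives have a fitted effect of over 55% in size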
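Toxicity toward the 2HG-producing NT line was scored as %Activity, normalised to DMSO and no-cell wells, from CellTiter-Glo luminescence after 48 hours' treatment.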
DT40 TDP1 no CPT = qHTS for Inhibitors of human tyrosyl-DNA phosphodiesterase 1 (TDP1): qHTS in cells in absence of CPT; DT40 Tdp1-/- hTDP1 cells, no CPT, ATP luminescence, 48 h; Potency, µM (top dose mostly 46.2 µM), hits mostly inhibitors; 420,000 compounds, 15% hits; AID 686978, 2013; also: nearly all actives have a fitted effect of over 55% in size
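A cellular qHTS used chicken DT40 cells lacking endogenous Tdp1 but carrying stably transfected human TDP1. Compounds were applied without camptothecin, and cell growth kinetics were judged by ATP-dependent luminescence after ≥48 hr.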
IL1B secr inh = qHTS for Inhibitors of Inflammasome Signaling: IL-1-beta AlphaLISA Primary Screen; THP-1 LPS/ATP IL-1B secretion, AlphaLISA, 16 h; active compounds read low; 360,000 compounds, 4.7% hits; AID 743279, 2014; activity change, % at 57.5 µM; in the data active = activity change below about -50%; inconclusive = mostly about -30% to -49%
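THP-1 cells pretreated 1 hr with compounds (up to 57.5 uM final), then stimulated with LPS (250 ng/mL final) plus ATP (1.25 mM final); secreted IL-1B measured by AlphaLISA after 16 hr, decreased signal indicating inhibition.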
A number is an active result; . = inactive; ? = inconclusive; / = no result given; [ ] = remark or other dose. Shown is part of a subset that was picked to be rich in hits. Unless noted, calls follow the shape of the dose curve; as a rule, active = well fitted curve in the direction sought with a large enough effect; inconclusive = small, poorly fitted or top-dose-only effect, or another doubt; inactive = no such curve, though single readings can be large; an effect the other way counts as inactive or inconclusive.

SMILES	DT40 TDP1 CPT	ALOX12 inh	HT1080 IDH1KD tx	HT1080-NT tox	DT40 TDP1 no CPT	IL1B secr inh
Cc1cc(C(=O)CSc2n[nH]c(C(C)C)n2)c(C)n1C1CC1	/	.	/	/	/	/
Cc1ccc(NS(=O)(=O)c2ccc3nc(-c4ccccc4)[nH]c3c2)c(Br)c1	15µM	.	/	/	23µM	/
O=C(CC1CCCC1)NCc1ccccn1	/	.	/	/	/	/
CCc1ccc(NC(=O)N(Cc2c[nH]c3ccccc23)C2CCCCC2)cc1	7.3µM	.	/	/	6.5µM	/
CCN(CC1CCCO1)C(=O)c1cc(COc2ccccc2SC)on1 (stereo not drawn)	16.4µM	.	.	.	20.6µM	.
CC(=O)NC1CC2(CCN(C(=O)CCCN(C)C)CC2)c2ccccc21 (stereo not drawn)	/	.[6.33 µM]	/	/	/	/
O=C1OC[C@H]2CCCN2C(=O)[C@@H](CC(=O)N(CCO)Cc2ccccc2)C/C=C\C[C@H]1Cc1ccc(F)cc1	13µM	?	.	.	18µM	.
Nc1nc2c(ncn2COC(CO)CO)c(=O)[nH]1	1.3µM	.	.	.	2.59µM	.
CC(C)(C)C(=O)NC(=S)Nc1sc2c(c1C#N)CCCCC2	?	.	.	.	23.1µM	.
Cc1ccc(CN(C)C(=O)Cn2nnn(-c3cccs3)c2=O)cc1	/	.	/	/	/	/
O=c1oc2ccccc2cc1-c1nc(-c2ccc(N3CCCCC3)cc2)no1	/	.	/	/	/	/
CCCc1nnc(NC(=O)Nc2ccc(OC)cc2)s1	.	.	.	.	.	.
COCC(=O)NC[C@H]1CCN(Cc2ccccc2)C[C@H]1N(C)C	/	.	/	/	/	/
COc1cccc(CN2CCN(Cc3cccc(Oc4ccccc4)c3)CC2)c1OC	?	?	.	.	.	.
N#Cc1ccccc1NC(=O)c1ccccc1OCC(=O)Nc1ccc2c(c1)oc1ccccc12	?	.	.	.	?	.
O=C(NC1CCCCC1)C(c1ccccc1)N1CCc2ccccc21 (stereo not drawn)	25.9µM	.	.	.	20.6µM	.
COc1ccc(-c2nc3c(C)cc(Br)cn3c2CC(C)(C)C)cc1OC	.	32µM	.	.	.	.
Cc1ccc(S(=O)(=O)Nc2ccc(C)n(CC(=O)NCc3ccccc3)c2=O)cc1	/	.	/	/	/	/
CC(CN1CCN(CCOCCO)CC1)CN1c2ccccc2Sc2ccc(Cl)cc21 (stereo not drawn)	?	.	?	23µM	?	.
CC(C)(C)OC(=O)C[C@H]1C/C=C\C[C@H](CC(=O)N(CCO)Cc2ccccc2)C(=O)NC[C@H](c2ccccc2)OC1=O	16µM	.	.	.	?	.
Cc1cccc2sc(N(CCCN(C)C)C(=O)c3ccc(C(=O)c4ccccc4)cc3)nc12	?	.	?	?	?	.
Cc1ccc(N(CC(=O)NCCSCc2ccco2)S(C)(=O)=O)cc1	.	.	.	.	.	.
COc1ccc2cc(C(=O)NCc3ccc4c(c3)CCN4C(=O)c3ccc(C)cc3)[nH]c2c1	13µM	?	/	/	?	/
COc1cccc(CNC(=O)Cn2c(-c3cccc(Cl)c3)nc(C)c(CCO)c2=O)c1	/	.	/	/	/	/
CC(C)Cn1c(=O)c2sccc2n2c(CCCC(=O)NCCc3ccccc3)nnc12	?	.	/	/	?	/
SMILES	DT40 TDP1 CPT	ALOX12 inh	HT1080 IDH1KD tx	HT1080-NT tox	DT40 TDP1 no CPT	IL1B secr inh
Cc1ccc(CNC(=O)c2nn(-c3ccc(F)cc3)c3c2CCC3)cc1	/	.	/	/	/	/
CC1(C)CCCC(C)(C#CCN2CCN(c3ccccc3)CC2)O1 (stereo not drawn)	/	.	/	/	/	/
O=C1[C@H]2CN(Cc3ccccc3F)C[C@H]2C(=O)N1Cc1ccc2c(c1)OCO2	/	.	/	/	/	/
Cc1ccc(Cn2cc(CN3CC(N4CCN(Cc5cccc(C)c5)CC4)CS3(=O)=O)nn2)cc1 (stereo not drawn)	?	?	.	.	?	.
COc1ccc(N(CC(=O)Nc2ccccc2OC)S(=O)(=O)c2ccccc2)cc1Cl	13µM	.	.	.	?	.
OC1CC2CCC(C1)N2CCCN1c2ccccc2Sc2ccc(Cl)cc21 (stereo not drawn)	23µM	?	4.6µM	?	15µM	-81
